Source: PubChem BioAssay (National Center for Advancing Translational Sciences (NCATS))
BRCT inh green = BRCA1 BRCT-phosphoprotein interaction inhibition. P38398. BRCA1 BRCT-phosphopeptide binding, green fluorescence polarization. Potency, µM (top dose mostly 76.9 µM), inactives show at the top dose activity change, negative = inhibition, most hits filed as inhibitors. actives 0.05% (n = 75,000);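 further: potency means the concentration at half of the fitted maximal effect; plate controls were peptide without protein for full effect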
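Fluorescence polarization: His-tagged BRCT (~35 kDa BRCA1 C-terminus, 250 nM) bound to 100 nM fluorescein-labeled phosphorylated 10-aa BACH1 peptide, pH 7.3 phosphate buffer with DTT and Tween 20. Compounds incubated 12 min at room temperature; inhibition read as lowered polarization.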
BRCT inh red = BRCT-phosphoprotein interaction inhibition (red fluorophore). Potency, µM (doses to about 76.9 µM), inactives show top-dose activity change, negative = inhibition, usual class: inhibitors. actives 0.03% (n = 75,000). AID 892. P38398. BRCT-phosphopeptide binding, red fluorescence polarization; further: on the % scale 0 is the no-effect control and ±100 the full control effect
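Fluorescence polarization: 100 nM His-tagged BRCA1 BRCT with 100 nM TAMRA-labelled phospho-BACH1 decapeptide, phosphate buffer pH 7.3 with 150 mM NaCl, DTT, 0.01% Tween 20; 12 min RT. Binding inhibition seen as FP decrease.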
Hsp90 Hop PPI = changes Hsp90-Hop TPR2A binding signal, up or down | AlphaScreen TPR2A-His6 binding biotin-Hsp90 C-terminal peptide | Potency, µM (doses to about 57 µM), without a hit: at the top dose activity change, negative = inhibition | actives 0.44% (n = 71,000) | AID 595; active means well fitted curve in either direction with a large enough effect; inconclusive means small, poorly fitted or top-dose-only effect, or another doubt; further: potency means the concentration at half of the fitted maximal effect; on the % scale 0 is the no-effect control and ±100 the full control effect
DNA Pol III inh = blocks replication by bacterial DNA polymerase III holoenzyme. reconstituted DNA polymerase III holoenzyme replication, biochemical. Potency, µM (titrated, usually from 57.1 µM), without a hit: at the top dose activity change, negative = inhibition. actives 0.25% (n = 71,000). AID 603; further: potency means the concentration at half of the fitted maximal effect; on the % scale 0 is the no-effect control and ±100 the full control effect
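Reconstituted *E. coli* holoenzyme (0.35 nM Pol III, 1 nM beta, 154 nM SSB, 2 nM primase) was preincubated with compound for 15 min at RT. Synthesis on 1.4 nM ssM13Gori ran 35 min, then was stopped with PicoGreen/EDTA and read as dsDNA fluorescence.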
IMPase inh = cell-permeable inhibitors of inositol monophosphatase (IMPase); inhibition (IP1 accumulation), % at 46.1 µM; CHO-M1 cells, IP1 accumulation, HTRF TR-FRET ratio; P97697; 120,000 tested, under 10 active; active means well fitted curve in the direction sought with a large enough effect in the signal ratio, not every such curve was filed as active; inconclusive means small, poorly fitted or top-dose-only effect, or a change in a side signal; inactive means no such curve, though single readings can be large or run the other way; the % refers to the signal ratio;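 further: cells stimulated with carbachol in lithium chloride buffer; plate controls were DMSO basal wells for no effect and reference inhibitor wells for full effect; higher means more IMPase inhibition seen as more IP1 and lower FRET ratio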
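In this qHTS, compounds (final up to 46 uM) act on CHO-M1 cells that are then activated through the M1 receptor with carbachol, in pH 7.4 buffer containing 50 mM LiCl, for 30 min. IP1 accumulation is quantified by the IP-One immunoassay.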
TsaE inh = inhibitors of E. coli YjeE (TsaE); P0AF67; purified YjeE enzyme, qHTS inhibition assay; Potency, µM; actives 0.05% (n = 71,000)
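Purified YjeE (10 uM) with BODIPY Texas Red-labeled ADP probe (2 uM); compounds pin-transferred, 15 min at room temperature. Binding inhibition read as decreased fluorescence polarization; ADP titration as control.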
Numbers without * were called inactive; i = inactive; ? = inconclusive; · = not tested or not shown; [ ] = dose if it differs, or a comment. Many of the other results were omitted from the sample, so hits are more common in it than they were. Unless noted, the call rests on the fitted dose curve; in most records, active means well fitted curve in the direction sought with a large enough effect; inconclusive means small, poorly fitted or top-dose-only effect, or another doubt; inactive means no such curve, though single readings can be large; an effect the other way counts as inactive or inconclusive.

SMILES	BRCT inh green	BRCT inh red	Hsp90 Hop PPI	DNA Pol III inh	IMPase inh	TsaE inh
O=c1c(-c2cccs2)nc2cnc(N3CCOCC3)nc2n1-c1ccccc1	2%	2%	3.2µM*	4%	·	i
O=C(O)c1ccc(Cl)c2c1C1C=CCC1C(c1ccccn1)N2 (stereo not drawn)	32µM*	32µM*	?	?	-18	40µM*
Cc1csc(NC(=O)c2cccn2C)n1	·	·	·	·	-3	·
COC(=O)[C@@H]1C[C@H]1[C@@H](NC(=O)Oc1ccc(F)cc1)c1ccccc1	3%	-1%	1%	-8%	·	i
O=c1c(O)cc(C2Oc3cc(O)cc(O)c3CC2O)cc2c(C3Oc4cc(O)cc(O)c4CC3O)cc(O)c(O)c12 (stereo not drawn)	-10%	-16%	·	·	·	·
CN1CCN(C(c2cccnc2)c2ccc3cccnc3c2O)CC1 (stereo not drawn)	0%	1%	3.2µM*	-10%	11	i
COC(=O)NC1CCS(=O)(=O)C1 (stereo not drawn)	-4%	0%	0%	-7%	3	i
CN(C)Cc1ccccc1-c1nc(NC2CCNCC2)c2ccccc2n1	0%	-1%	-1%	25µM*	·	i
CO/N=C(\C(=O)N[C@@H]1C(=O)N2C(C(=O)O)=C(CSc3nc(=O)c(O)nn3C)CS[C@@H]12)c1csc(N)n1	-1%	1%	-8%	40µM*	-2	i
Cc1cccc(Oc2nc3ccccn3c(=O)c2/C=C(\C#N)c2nc3ccccc3s2)c1C	·	·	·	·	0	·
CCCCCS(=O)(=O)CCCCCCCCCCn1c(-c2ccc(O)cc2)c(C)c2cc(O)ccc21	-1%	0%	·	·	·	·
N=C1Sc2ccccc2C2=NCCCN12	-1%	-2%	-11%	-6%	13	i
O=C1c2ccccc2C(=O)c2c(NC3CCCCC3)ccc(Nc3ccc(S(=O)(=O)O)cc3)c21	-17%[15.4 µM]	-22%[15.4 µM]	4µM*	-15%[11.4 µM]	·	13µM*
Oc1ccc(CNc2ccccc2F)c2cccnc12	-2%	-1%	5µM*	-3%	-4	i
COc1cccc(Cn2c(=O)c(-c3ccccc3)nc3cnc(N(C)C)nc32)c1	5%	-1%	10µM*	-10%	·	i
CN(C)c1ncc2nc(-c3ccc(Cl)cc3)c(=O)n(C)c2n1	-1%	-1%	-3%	-11%	·	i
COc1ccc(-c2cc(C(=O)N/N=C/c3ccc(OC)c(OC)c3)[nH]n2)cc1	1%	2%	·	·	·	·
CN1CCN(c2ncc3nc(-c4ccc(Cl)cc4)c(=O)n(Cc4cccs4)c3n2)CC1	-3%	0%	6%	9%	·	i
O=C(N/N=C/c1ccccc1O)c1cc(-c2ccccc2)n[nH]1	2%	5%	·	·	·	·
COc1cc(OC)c(-c2c3cc(O)c(=O)cc-3oc3cc(O)c(O)cc23)cc1OC	·	·	·	·	18	·
O=C(Nc1ccc(-n2nncc2-c2ccco2)cc1)c1cc2ccccc2oc1=O	-1%	1%	1%	13µM*	-1	i
CC[C@H](C)C(=O)O[C@@H]1CCC=C2C=C[C@H](C)[C@@H](CC[C@H]3C[C@@H](O)CC(=O)O3)[C@H]21	·	·	-5%	-1%	·	i
O=C(NCCCn1ccnc1)C(F)(F)C(F)(F)C(=O)NCCCn1ccnc1	0%	-2%	25µM*	-5%	4	i
CCCCNC(=O)c1ccc(Cc2nc3ccccc3[nH]2)cc1	0%	0%	·	·	·	·
O=C(OCC(=O)c1ccccc1Br)c1ccccn1	1%	-1%	25µM*	4%	2	i
Cn1c(=O)c2[nH]c(/N=N\N3CCN(CCO)CC3)nc2n(C)c1=O	-1%[15.4 µM]	1%[15.4 µM]	-4%[11 µM]	-10%[11.4 µM]	·	i
